Assay outcomes deposited in PubChem BioAssay by National Center for Advancing Translational Sciences (NCATS).
SW480 rereplic: inducers of DNA re-replication in SW480 colon cancer cells | SW480 DNA re-replication, Hoechst DNA content imaging, 48 h | Potency, µM (top dose mostly 46.1 µM), for inactives: at the highest dose re-replication activation, most hits filed as activators | 340,000 tested, 1.8% active | AID 624297; note: potency is the fitted concentration of half-maximal effect; % of control where 0% means no effect; nearly all actives have a fitted effect of over 55% in size
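Image-based DNA-content assay: after two days of treatment, nuclei were labelled with the DNA dye Hoechst and imaged, and hits were compounds raising the count of nuclei showing high fluorescence intensity.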
MCF10A rereplic: DNA re-replication induction in MCF 10a cells | MCF 10A DNA re-replication, Hoechst nuclear intensity, 48 h | Potency, µM (series often up to 46.1 µM), for the others: at the top dose activity, positive = re-replication, most hits filed as activators | 350,000 tested, 2.9% active; note: potency is the fitted concentration of half-maximal effect; % of control where 0% means no effect; nearly all actives have a fitted effect of over 50% in size
ATXN2 expr inh: reduces ATXN2 reporter expression in HEK-293 cells. HEK-293 ATXN2-luciferase reporter, luminescence, 24 h. Potency, µM (titrated, usually from 57 µM), without a hit: at the highest dose activity change, negative = inhibition, hits mostly inhibitors. 360,000 tested, 0.72% active; note: potency is the fitted concentration of half-maximal effect; % is set by controls: 0 for no effect and ±100 for the full control effect; nearly all actives have a fitted effect of over 55% in size
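ATXN2-luciferase reporter cells (luciferase flanked by upstream and downstream ATXN2 gene portions) were treated 24 h at 37 °C with compounds at up to 57 uM. SteadyGlo luminescence gave expression; GF-AFC fluorescence gave viability.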
ATXN viability: cell viability loss in ATXN counter-screen | S2 cells (HEK-293 line with an ATXN2-luciferase reporter) viability, CellTiter-Fluor protease fluorescence, 24 h | Potency, µM (titrated, usually from 56.7 µM), hits mostly cytotoxic | 400,000 tested, 0.49% active | AID 651635; note: potency is the fitted concentration of half-maximal effect; nearly all actives have a fitted effect of over 40% in size
PINK1 modulator: modulators of PINK1 expression. PINK1 immunofluorescence, high-content cytometry, 24 h. 410,000 tested, 0.2% active. Potency, µM (top dose mostly 76.6 µM), inactives show at the top dose activation (PINK1 increase), usual class: activators; active = well fitted activation curve with a large enough effect; inconclusive = small, poorly fitted or top-dose-only effect; cell line not stated here; note: potency is the fitted concentration of half-maximal effect; % of control where 0% means no effect; nearly all actives have a fitted effect of over 65% in size
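PINK1 protein, normally rapidly degraded, was detected by immunofluorescence after 24 hour compound treatment of a stable cell line. Titration data (5 concentrations) came from laser-scanning cytometry, with CCCP-treated wells as controls.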
IL1B secr inh: inflammasome signaling inhibition, IL-1 beta readout | 360,000 tested, 4.7% active | activity change, % at 57.5 µM | THP-1 LPS/ATP IL-1B secretion, AlphaLISA, 16 h; hits give low values; in the data active = activity change below about -50%; inconclusive = mostly about -30% to -49%; note: % is set by controls: 0 for no effect and ±100 for the full control effect
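THP-1 cells pretreated 1 hr with compounds (up to 57.5 uM final), then stimulated with LPS (250 ng/mL final) plus ATP (1.25 mM final); secreted IL-1B measured by AlphaLISA after 16 hr, decreased signal indicating inhibition.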
* hit, by the source's call; i = inactive; ? = inconclusive; . = no result given; [ ] = dose if it differs, or a comment. This is a sample that favours compounds with a hit; in the whole collection about 7.1% have one here. Unless noted, calls come from the whole dose curve; as a rule, active = well fitted curve in the direction sought with a large enough effect; inconclusive = small, poorly fitted or top-dose-only effect, or another doubt; inactive = no such curve, though single readings can be large; an effect the other way counts as inactive or inconclusive.

SMILES	SW480 rereplic	MCF10A rereplic	ATXN2 expr inh	ATXN viability	PINK1 modulator	IL1B secr inh
CCOc1ccc(NC(=O)CCc2c(C)nc3cc(-c4ccccc4OC)nn3c2C)cc1	.	.	1.3%	i	1.1%	.
CCc1ccc(-n2nc(CO)c(C(=O)NCCc3ccccc3)n2)cc1	.	.	.	.	-0.6%	.
Clc1ccccc1Nc1nnc(-c2ccncc2)s1	-7.2%	-7.0%	?	i	-0.7%	-76.1*
Cn1c(NCc2ccco2)nc2c1c(=O)n(Cc1ccc(Cl)cc1Cl)c(=O)n2C	16.4µM*	?	-12.7%	i	6.9%[38.3 µM]	15.7
O=C(CCn1c(=O)c2cccn2c2ccc(F)cc21)NCCc1ccccc1Cl	.	.	.	.	0.0%	.
COc1ccc(-c2cc(C(=O)Nc3ccn(Cc4ccc(C)cc4)n3)no2)cc1OC	.	.	-5.0%	?	4.3%	.
COc1cc(C(=O)Nc2c(C(=O)Nc3ccccc3F)oc3ccccc23)cc(OC)c1OC	.	.	17.1%	i	6.0%	.
CCc1ccc2[nH]c(=O)c(CN(Cc3ccccc3)Cc3nnnn3Cc3ccco3)cc2c1	?	8.1%	-10.5%	?	-0.3%	-54.1*
CC(C)n1cnc2c(NCc3ccc(S(N)(=O)=O)cc3)nc(NCc3ccc(S(N)(=O)=O)cc3)nc21	-8.3%	-4.2%	-0.1%	i	17.1%	19.2
C/C(CC(=O)NC1CCCCCC1)=N\NC(=O)c1cnccn1	0.517µM*	-3.1%	3.8%	i	1.4%	1.6
COc1cc(N2C(=O)C=CC2=O)c(OC)cc1Cl	?	5.8µM*	?	20µM*	-0.6%	?
CCOc1ccc(-c2cncc3nccn23)cc1	.	.	21.8%	i	-1.0%	-52.0*
Cc1c(C(=O)N2CC3CCC2C3)sc2ncnc(NCCc3c[nH]c4ccccc34)c12 (configuration not stated)	.	.	.	?	-0.2%	.
COc1ccc(NC(=O)CSc2n[nH]c(N)n2)c([N+](=O)[O-])c1	-13.0%	4.3%	1.2%	i	-2.1%[38.3 µM]	-19.4
O=C(O)CSc1cc(NS(=O)(=O)c2ccc(Br)cc2)c2ccccc2c1O	?	?	.	i	-1.6%	-51.0*
CCN(CC)C(=S)Sc1c(-c2ccccc2)c2cc(Cl)ccc2[nH]c1=O	6.3%	?	-15.7%	i	0.9%	-61.3*
O=C(CNc1ccc(C(F)(F)F)cc1)Nc1cccc(S(=O)(=O)N2CCCCC2)c1	.	.	.	?	44.7µM*	-58.7*
C=C1C(=O)C2=CC1CCC(=O)C1(C)CCC(OC(C)=O)C(C)(C)C1CC2O (configuration not stated)	2.06µM*	9.2µM*	?	.	-1.4%	-107.0*
COc1ccc2c(c1)/C(=C\c1cccc(/C=C3/C(=O)Nc4ccc(OC)cc43)n1)C(=O)N2	2.91µM*	?	3.16µM*	.	1.0%	-107.2*
O=C(CNC(=O)c1ccc(Cl)cc1)NC1CCCCC1	8.2µM*	0.7%	1.6%	i	1.0%	0.0
O=C(COc1ccc(/C=N/NC(=O)c2cc3ccccc3o2)cc1Cl)Nc1ccccc1	7.6%	?	10µM*	8.91µM*	-3.1%	-98.0*
COc1ccc(C)cc1NS(=O)(=O)c1ccc(-c2cnc(C3CC3)o2)cc1	0.13µM*	?	0.0%	?	18.5%	55.6
CC(OC(=O)C1CC(=O)N(Cc2ccco2)C1)C(=O)Nc1cccc(C#N)c1 (configuration not stated)	5.8µM*	-2.2%	9.7%	i	1.9%	9.5
C#CCN(Cc1ccccc1)S(=O)(=O)C=C	?	25.9µM*	?	?	9.6%	-65.1*
Cc1ccc(C)c(N2CCN(CCCNC(=O)Cn3cccc3C(=O)c3ccccc3)CC2)c1	?	1.9%	?	16.8µM*	-0.8%	-23.3
SMILES	SW480 rereplic	MCF10A rereplic	ATXN2 expr inh	ATXN viability	PINK1 modulator	IL1B secr inh
Cc1ccc(NC(=O)C2CCN(c3ncnc4c3nc3n4CCCCC3)CC2)cc1Cl	?	14.6µM*	-17.3%	i	1.1%	?
CCCCCCC[C@@H](C/C=C/CCC(=O)N(C)C/C(=C/Cl)C/C(=C\C(=O)N1C[C@H](O)CC1=O)OC)OC	?	?	?	?	-1.2%	-70.6*
COc1cccc(-c2cn3c(n2)sc2cc(C(=O)NCc4ccccc4F)ccc23)c1	.	.	.	.	-0.1%	.
CCOC(=O)c1ccc(NC(=O)Cn2ncc(Cl)c(Cl)c2=O)cc1	2.59µM*	2.59µM*	?	?	-2.3%	-100.2*
C=C[C@@]1(C)C[C@H](OC(=O)CSC(C)(C)CNC(=O)[C@@H](N)C(C)C)[C@@]2(C)C(C)CC[C@@]3(CCC(=O)[C@@H]32)[C@H](C)[C@H]1O (some centres not stated)	17.4%	-0.4%	.	.	-0.3%	.
Cc1cccc(N2CCN(C(=O)Cn3c(=O)c4cccn4c4ccc(F)cc43)CC2C)c1 (configuration not stated)	.	.	.	.	4.6%	.
Oc1ccc(/C=N/Nc2cccc3cccnc23)c(O)c1	1.0%	-1.1%	74.0%	?	-3.4%[38.3 µM]	-76.8*
Cc1ccccc1NC(=O)/C(C#N)=C/c1ccsc1	0.2%	?	14.9%	i	4.2%	-9.3
COc1ccc2cc(CNCc3nonc3C)c(N3CCCC(CO)C3)nc2c1 (configuration not stated)	.	.	.	i	2.4%	.
Cc1ccc(CN2C[C@H](Sc3ccccn3)C[C@H]2C(=O)Nc2ccc3sc(C)nc3c2)s1	.	.	.	i	-0.1%	.
CCOC(=O)C1CCN(C(=O)Cn2nc(CC)n3c(cc4occc43)c2=O)CC1	.	.	6.8%	i	-0.4%	.
COc1ccc(C(=O)C2CCCN(Cc3ccc4nonc4c3)C2)c(OC)c1 (configuration not stated)	4.4%	0.9%	-37.1%	i	0.6%	-68.6*
Cc1ccccc1OCC(=O)Nc1ccc(Cc2ccncc2)cc1	0.6%	12.8%	?	i	0.5%	-76.7*
COc1ccc(/C=N/NC(=O)C[n+]2ccccc2)c(OC)c1OC	0.0%	2.5%	-2.3%	i	0.0%	5.4
C/C(=N\Nc1nc(C)c(C)s1)c1ccc([N+](=O)[O-])cc1	5.4%	?	29.9µM*	.	-2.0%	-87.7*
CCN(CC)CCNC(=S)Nc1ccc2nc(N3CCCC3)cc(C)c2c1	?	?	?	i	-0.4%	-66.4*
Cc1ccc(C)c(N2C(=O)N(Cc3ccccc3C)c3ccccc3S2(=O)=O)c1	.	.	1.3%	i	1.7%	.
CCn1c(SCC(=O)Nc2cccc(C)c2)nc2nc3c(cc2c1=O)COC(C)(C)C3	-3.2%	7.2%	?	.	2.2%	-83.0*
N#Cc1c(N)c(C#N)c(-c2ccc(O)cc2)c2c1CCCC2	1.2%	?	0.3%	i	4.9%	0.0
